Laboratory results reported in PubChem BioAssay (Tox21).
Values joined by “and” are separate entries in the source; they are usually repeats but may differ in a detail not shown here. Identical values can stand only once. Inconclusive results are not listed. Entries that show only a call come without a potency. More than one record can exist for a structure, and the calls need not agree. Active and inactive are the calls of the source. Unless noted, the call rests on the fitted dose curve; in most records, active means well fitted curve in the direction sought with a large enough effect in the repeat runs; inconclusive means weak or mixed curves; inactive means no such curve, though single readings can be large; an effect the other way counts as inactive or inconclusive.

Legend:
[1] = qHTS assay to identify small molecule antagonists of the estrogen receptor alpha (ER-alpha) signaling pathway using the BG1 cell line in the presence of 0.1 nM 17-beta-estradiol - cell viability counter screen (AID 1259241); details: VM7Luc4E2 (BG1) viability, CellTiter-Fluor protease, 22 h, 0.1 nM estradiol agonist added; series mostly up to 92.4 µM; further: nearly all actives have a fitted effect of over 40% in size
Procedure, shortened: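 Cells were plated and left 24 hr, compounds in DMSO were pinned in, 17beta-estradiol was added to 0.1 nM final, and after 22 hr CellTiter-Fluor reagent was added for 30 min before fluorescence was read.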

[2] = qHTS assay to identify small molecule HDAC inhibitors (AID 1259364); details: HCT-116 HDAC-Glo I/II luminescence, 2 h; series mostly up to 92.4 µM;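 further: wild-type HCT-116 cells with endogenous class I/II HDAC activity; top concentration of the series differs between compounds; nearly all actives have a fitted effect of over 45% in size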
Procedure, shortened: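 HCT-116 wt cells, 1,500/well, overnight attach. Compounds (DMSO) 2 h, 37 °C. HDAC-Glo I/II, 30 min RT. Luminescence.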

[3] = qHTS assay to identify small molecule HDAC inhibitors - cell viability counter screen (AID 1259365); details: HCT-116 viability, CellTiter-Glo ATP luminescence, 2 h; series mostly up to 92.4 µM; further: nearly all actives have a fitted effect of over 50% in size
Procedure, shortened: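 Counter screen in wild-type HCT-116 cells: compounds dissolved in DMSO are pin-transferred onto overnight-plated cells and left 2hr at 37C. ATP-based CellTiter-Glo luminescence then measures viable cells.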

[4] = qHTS assay to identify small molecule agonists of the sonic hedgehog signaling (Shh) pathway - cell viability counter screen (AID 1259366); details: NIH/3T3 Gli1-Luc viability, CellTiter-Fluor, 24 h; series mostly up to 92.4 µM; further: nearly all actives have a fitted effect of over 50% in size
Procedure, shortened: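 Cells are plated at 2,000 per well and left 4hr at 37C, 5% CO2 before compound addition. After 23hr of treatment, CellTiter-Fluor reagent is added for 1hr at 37C and fluorescence is measured.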

[5] = qHTS assay to identify small molecule antagonists of the sonic hedgehog signaling (Shh) pathway - cell viability counter screen (AID 1259367); details: NIH/3T3 Gli1-Luc viability, CellTiter-Fluor, 24 h; series mostly up to 92.4 µM; further: nearly all actives have a fitted effect of over 55% in size
Procedure, shortened: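 Fluorescence read-out (CellTiter-Fluor, 1 hr at 37C) taken after 23 hr compound treatment of 3T3 Gli1-Luc cells stimulated with conditioned medium. Cells were seeded at 2,000 per well and pre-incubated 4 hr.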

[6] = qHTS assay to identify small molecule agonists of the sonic hedgehog signaling (Shh) pathway (AID 1259368; calls by dose curve;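 further: NIH/3T3-derived 3T3Gli1-Luc cells carrying a stable Gli1-driven firefly luciferase reporter; nearly all actives have a fitted effect of over 15% in size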); details: NIH/3T3 Gli1-Luc reporter, luciferase, 24 h; series mostly up to 92.4 µM
Procedure, shortened: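 Following a 24 hr incubation with DMSO-dissolved compounds at 37 C, 5% CO2, Gli1-Luc NIH/3T3-derived cells received luciferase reagent for 30 min at room temperature prior to luminescence measurement.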

[7] = biological target: Estrogen receptor beta (Homo sapiens) (UniProt Q92731); test: qHTS assay to identify small molecule agonists of the estrogen receptor beta (ER-beta) signaling pathway (AID 1259377; active means well fitted activation curve with a large enough effect in the signal ratio in the repeat runs, not every such curve was filed as active; the % refers to the signal ratio); details: ER-beta-UAS-bla HEK293T, beta-lactamase FRET ratio, 16 h; series mostly up to 92.4 µM
Estrogen receptor beta (Homo sapiens), sequence (Q92731 whole entry, looked up, the tested form may be a part): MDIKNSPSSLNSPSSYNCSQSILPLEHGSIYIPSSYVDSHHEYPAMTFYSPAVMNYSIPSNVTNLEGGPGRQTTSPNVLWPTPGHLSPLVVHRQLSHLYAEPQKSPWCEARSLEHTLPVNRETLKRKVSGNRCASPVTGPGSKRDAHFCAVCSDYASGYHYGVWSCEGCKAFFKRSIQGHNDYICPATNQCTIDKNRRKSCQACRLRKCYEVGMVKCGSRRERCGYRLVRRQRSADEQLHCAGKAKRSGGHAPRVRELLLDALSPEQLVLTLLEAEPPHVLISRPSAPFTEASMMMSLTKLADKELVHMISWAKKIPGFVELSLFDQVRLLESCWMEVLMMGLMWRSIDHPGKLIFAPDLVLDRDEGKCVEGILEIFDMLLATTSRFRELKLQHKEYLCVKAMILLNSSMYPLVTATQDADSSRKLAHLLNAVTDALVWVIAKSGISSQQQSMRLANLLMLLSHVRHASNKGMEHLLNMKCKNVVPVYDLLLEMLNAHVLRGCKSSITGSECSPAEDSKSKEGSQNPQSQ
Procedure, shortened: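 Agonist mode cell assay in GripTite HEK293T cells expressing an ER-beta fusion that drives beta-lactamase from an Upstream Activator Sequence; 16 hr compound exposure at 37C, then 2 h LiveBLAzer B/G FRET substrate at room temperature, fluorescence read-out.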

[8] = qHTS assay to identify small molecule agonists of the androgen receptor (AR) signaling pathway in the presence of an antagonist - cell viability counter screen (AID 1259379); details: MDA-kb2 viability, CellTiter-Fluor, 16 h; series mostly up to 92.4 µM; further: nearly all actives have a fitted effect of over 25% in size; further: potency means the concentration at half of the fitted maximal effect
Procedure, shortened: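 Each compound was tested at 15 concentrations on MDA-kb2 cells in the presence of 3.0uM nilutamide. Viability was measured by CellTiter-Fluor fluorescence after a 16 hr incubation at 37C in a CO2-free atmosphere.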

[9] = qHTS assay to identify small molecule agonists of the estrogen receptor beta (ER-beta) signaling pathway - cell viability counter screen (AID 1259380); details: ER-beta-bla HEK293T viability, CellTiter-Glo luminescence, 16 h; series mostly up to 92.4 µM; further: nearly all actives have a fitted effect of over 30% in size; further: potency means the concentration at half of the fitted maximal effect
Procedure, shortened: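 Compounds dissolved in DMSO were pin-transferred onto ER-beta-UAS-bla HEK293T cells that had settled 6 hr, and exposure ran 16 hr at 37C. Following the reporter read, CellTiter-Glo luminescence after 30 min at room temperature indicated cytotoxicity.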

[10] = qHTS assay to identify small molecule antagonists of the estrogen receptor beta (ER-beta) signaling pathway - cell viability counter screen (AID 1259382); details: ER-beta-UAS-bla HEK293T viability, CellTiter-Glo luminescence, 16 h; series mostly up to 92.4 µM; further: nearly all actives have a fitted effect of over 55% in size; further: potency means the concentration at half of the fitted maximal effect
Procedure, shortened: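 CellTiter-Glo ATP luminescence measured after the LiveBLAzer read in the same wells; ER-beta-UAS-bla HEK293T cells, 16 hr compound treatment with 1nM 17-beta-estradiol agonist at 37C, 5% CO2.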

[11] = qHTS assay to identify small molecule agonists or antagonists of the thyroid stimulating hormone receptor (TSHR) signaling pathway - wild type cell line counter screen (AID 1259384; calls by dose curve); details: HEK293 wild type, cAMP HTRF counter-screen; series mostly up to 92.4 µM
Procedure, shortened: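 Wild-type Hek293 cells, 800/well, 18 h at 37C, then compound with Ro20-1724 for 30 min RT. cAMP by HTRF (cAMP-d2/anti-cAMP cryptate), 1 h RT, fluorescence read. 15 concentrations, triplicates.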

[12] = qHTS assay to identify small molecule phospholipidosis (PLD) inducers (AID 1259344; active means well fitted curve in the direction sought with a large enough effect; an effect the other way counts as inactive or inconclusive); details: HepG2 phospholipidosis, LipidTOX Red imaging, 24 h; series mostly up to 38.3 µM
Procedure, shortened: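 Read-out is LipidTOX Red fluorescence (ex 595/em 615) imaged in HepG2 cells after 24 h compound exposure at 37 C, with Hoechst nuclear counterstain (ex 352/em 461) allowing per-cell normalisation.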

[13] = qHTS assay to identify small molecule antagonists of the sonic hedgehog signaling (Shh) pathway (AID 1259369; calls by dose curve; further: nearly all actives have a fitted effect of over 45% in size); details: NIH/3T3 Gli1-Luc reporter, Shh antagonist, luminescence 24 h; series mostly up to 92.4 µM
Procedure, shortened: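 Read-out is luminescence from a firefly luciferase gene controlled by the Gli1 response element, in 3T3Gli1-Luc cells pre-incubated 4hr then exposed to compounds and conditioned medium for 24hr.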

[14] = biological target: Estrogen receptor (Homo sapiens) (UniProt P03372); test: qHTS assay to identify small molecule agonists of the estrogen receptor alpha (ER-alpha) signaling pathway in the presence of an antagonist (AID 1259383; calls by dose curve; further: top concentration of the series differs between compounds; nearly all actives have a fitted effect of over 15% in size); details: VM7Luc4E2 cells, ERE-luciferase, +ICI-182,780, 22 h; series mostly up to 92.4 µM
Estrogen receptor (Homo sapiens), sequence (P03372 whole entry, looked up): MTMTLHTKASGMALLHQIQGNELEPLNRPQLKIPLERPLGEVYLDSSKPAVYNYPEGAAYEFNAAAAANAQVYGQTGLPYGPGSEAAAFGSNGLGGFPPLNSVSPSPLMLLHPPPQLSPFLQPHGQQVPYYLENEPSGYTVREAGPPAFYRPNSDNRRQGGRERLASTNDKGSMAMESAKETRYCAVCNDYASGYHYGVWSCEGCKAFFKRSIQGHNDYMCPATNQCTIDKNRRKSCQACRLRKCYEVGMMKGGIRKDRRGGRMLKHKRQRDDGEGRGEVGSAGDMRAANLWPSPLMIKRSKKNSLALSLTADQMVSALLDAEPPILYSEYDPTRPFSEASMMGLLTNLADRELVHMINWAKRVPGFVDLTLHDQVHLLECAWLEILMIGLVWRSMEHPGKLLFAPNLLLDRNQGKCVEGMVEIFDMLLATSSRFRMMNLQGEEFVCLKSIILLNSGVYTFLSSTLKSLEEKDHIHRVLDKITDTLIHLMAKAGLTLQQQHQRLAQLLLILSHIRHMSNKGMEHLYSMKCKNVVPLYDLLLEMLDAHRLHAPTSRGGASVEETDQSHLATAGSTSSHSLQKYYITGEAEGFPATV
Procedure, shortened: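 Luminescent ERE-luciferase reporter, VM7Luc4E2 cells (endogenous ER-alpha); 10.0nM ICI-182,780 final; 15-point compound titration; 22hr at 37C; ONE-Glo, 30min RT.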

[15] = biological target: Thyrotropin receptor (Homo sapiens) (UniProt P16473); test: qHTS assay to identify small molecule antagonists of the thyroid stimulating hormone receptor (TSHR) signaling pathway (AID 1259385; calls by dose curve; further: nearly all actives have a fitted effect of over 20% in size); details: TSHR-HEK293 cAMP HTRF, TSH-stimulated antagonist mode; series mostly up to 92.4 µM
Thyrotropin receptor (Homo sapiens), sequence (P16473 whole entry, looked up): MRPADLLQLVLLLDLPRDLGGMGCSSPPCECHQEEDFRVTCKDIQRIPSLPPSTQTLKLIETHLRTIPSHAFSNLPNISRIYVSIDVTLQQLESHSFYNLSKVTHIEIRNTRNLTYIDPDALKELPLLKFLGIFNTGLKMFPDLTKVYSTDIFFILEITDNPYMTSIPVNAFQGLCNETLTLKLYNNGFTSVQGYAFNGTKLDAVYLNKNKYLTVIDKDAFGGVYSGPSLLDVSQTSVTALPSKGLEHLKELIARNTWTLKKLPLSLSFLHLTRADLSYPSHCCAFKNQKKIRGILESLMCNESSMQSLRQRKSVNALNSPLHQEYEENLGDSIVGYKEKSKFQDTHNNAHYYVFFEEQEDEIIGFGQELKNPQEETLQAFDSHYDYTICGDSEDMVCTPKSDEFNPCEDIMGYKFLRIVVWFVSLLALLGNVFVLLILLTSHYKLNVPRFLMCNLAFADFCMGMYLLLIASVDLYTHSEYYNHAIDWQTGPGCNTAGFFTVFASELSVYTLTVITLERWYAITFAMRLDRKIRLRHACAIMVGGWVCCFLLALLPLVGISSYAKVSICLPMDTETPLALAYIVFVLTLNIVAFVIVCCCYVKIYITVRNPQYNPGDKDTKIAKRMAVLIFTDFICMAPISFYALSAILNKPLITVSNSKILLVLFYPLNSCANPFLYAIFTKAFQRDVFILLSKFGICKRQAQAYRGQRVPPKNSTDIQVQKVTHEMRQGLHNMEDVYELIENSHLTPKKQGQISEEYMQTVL
Procedure, shortened: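 TSHR-HEK293 cells (800/well) plated 18 h, then compounds with Ro20-1724 and TSH at 1.5 ng/mL final, 30 min at room temperature. cAMP quantified by HTRF (cAMP-d2/anti-cAMP-cryptate, 1 h); 15 concentrations in triplicate.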

[16] = biological target: Estrogen receptor beta (Homo sapiens) (UniProt Q92731); test: qHTS assay to identify small molecule antagonists of the estrogen receptor beta (ER-beta) signaling pathway (AID 1259378; active means well fitted inhibition curve with a large enough effect in the signal ratio in the repeat runs, not every such curve was filed as active; the % refers to the signal ratio); details: ER-beta-UAS-bla HEK293T, beta-lactamase FRET ratio, 16 h; series mostly up to 92.4 µM
Procedure, shortened: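 ER-beta-UAS-bla HEK293T cells in 2% charcoal-stripped FBS medium treated with compound plus 1nM final 17-beta-estradiol for 16 hr at 37C. Beta-lactamase reporter read by FRET substrate fluorescence after 2 hours at room temperature.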

[17] = biological target: Estrogen receptor (Homo sapiens) (UniProt P03372); test: qHTS assay to identify small molecule antagonists of the estrogen receptor alpha (ER-alpha) signaling pathway using the BG1 cell line in the presence of 0.1 nM 17-beta-estradiol (AID 1259244); details: VM7Luc4E2 (BG1) ERE-luciferase, antagonist mode, 0.1 nM E2, 22 h; series mostly up to 92.4 µM; further: nearly all actives have a fitted effect of over 50% in size; further: potency means the concentration at half of the fitted maximal effect
Procedure, shortened: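 Luciferase signal from VM7Luc4E2 ERE-reporter cells, co-dosed with test compound and 0.1 nM final 17beta-estradiol for 22 h, read with ONE-Glo.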

[18] = qHTS assay to identify small molecule antagonists of the androgen receptor (AR) signaling pathway using the MDA cell line in the presence of 0.5 nM R1881 - cell viability counter screen (AID 1259242); details: MDA-kb2 viability, CellTiter-Fluor protease fluorescence, 16 h; series mostly up to 92.4 µM; further: nearly all actives have a fitted effect of over 45% in size; further: potency means the concentration at half of the fitted maximal effect
Procedure, shortened: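 Cells seeded at 3,000/well and allowed 5 hr at 37C, 0% CO2 before compound transfer and R1881 (0.5 nM final) addition; 16 hr later, live-cell protease fluorescence indicated cytotoxicity.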

Structure (SMILES)	Potency [1]	Potency [2]	Potency [3]	Potency [4]	Potency [5]	Potency [6]	Potency [7]	Potency [8]	Potency [9]	Potency [10]	Potency [11]	outcome [12]	Potency [13]	Potency [14]	Potency [15]	Potency [16]	Potency [17]	Potency [18]
CC/C(C)=N/O	inactive	inactive	inactive	inactive	inactive	inactive	inactive	inactive	inactive	inactive	inactive							
CC[N+](CC)(CC(=O)Nc1c(C)cccc1C)Cc1ccccc1	inactive	inactive		inactive	inactive	inactive		inactive	inactive	inactive	inactive	inactive	inactive					
Nc1cccc(C(F)(F)F)c1	inactive	inactive		inactive	inactive	inactive	inactive	inactive	inactive	inactive	inactive		inactive	inactive	inactive			
C=C(CC(=O)O)C(=O)O	inactive	inactive	inactive	inactive	inactive	inactive	inactive	inactive		inactive	inactive		inactive		inactive	inactive		
Cc1ccccc1C=O	inactive	inactive	inactive	inactive	inactive	inactive		inactive		inactive	inactive		inactive	inactive				
CC(=O)CC(=O)N(C)C	inactive	inactive	inactive	inactive	inactive	inactive	inactive	inactive	inactive	inactive	inactive		inactive	inactive				
CC/C=C(\C(=O)N[C@@H]1C(=O)N2C(C(=O)OCOC(=O)C(C)(C)C)=C(COC(N)=O)CS[C@H]12)c1csc(N)n1	inactive	inactive		inactive	inactive	inactive	inactive	inactive	inactive	inactive	inactive	inactive		inactive			inactive	
CN=C(NC#N)NCCSCc1nc[nH]c1C	inactive	inactive		inactive	inactive	inactive	inactive	inactive	inactive	inactive	inactive	inactive	inactive	inactive	inactive			
C=C1C[C@]23C[C@@]1(O)CC[C@H]2[C@@]12C=C[C@H](O)[C@@](C)(C(=O)O1)[C@H]2[C@@H]3C(=O)O	inactive	inactive		inactive	inactive	inactive		inactive		inactive	inactive		inactive		inactive			
O=Cc1ccc(CO)o1	inactive	inactive		inactive	inactive	inactive	inactive	inactive		inactive	inactive		inactive	inactive		inactive	inactive	
NC1CCCCC1N (stereo not given)	inactive	inactive	inactive	inactive	inactive	inactive	inactive	inactive	inactive	inactive	inactive				inactive	inactive		
CCCCCCCCCCCCCC(=O)O	inactive	inactive		inactive	inactive	inactive	inactive	inactive	43.1 µM (active) and 61.1 µM (active)	inactive	inactive			inactive	inactive	inactive		
CC1=CC(=O)CC(C)(C)C1		inactive	inactive	inactive	inactive	inactive		inactive	6.29 µM (active)	14.1 µM (active) and inactive	inactive				inactive			inactive
CCCOC(=O)NCCCN(C)C	inactive	inactive	inactive	inactive	inactive	inactive		inactive	inactive	inactive	inactive		inactive		inactive			
C=CC(C)(C)C	inactive	inactive		inactive	inactive	inactive	inactive	inactive	inactive	inactive	inactive		inactive	inactive	inactive			
COc1c2ccoc2cc2oc(=O)ccc12	inactive	inactive	inactive	inactive	inactive	inactive	inactive	inactive	inactive	inactive	inactive		inactive	inactive	inactive	inactive		
Cc1ccncc1	inactive	inactive	inactive	inactive	inactive	inactive	inactive	inactive		inactive	inactive		inactive	inactive	inactive			
COc1ccc2cc3[n+](cc2c1OC)CCc1cc2c(cc1-3)OCO2		inactive	inactive	inactive	inactive	inactive		4.89 µM (active) and 8.41 µM (active)	48.9 µM (active)	inactive		inactive	inactive	inactive			1.55 µM (active) and 11.9 µM (active)	10.6 µM (active)
